Screens (PubChem BioAssay)
tim23-1 inh – growth inhibitors of tim23-1 mutant yeast, primary screen, luminescence, uHTS. 1.3% of 330,000 active. inhibition, % at 20 µM. S. cerevisiae tim23-1 growth, BacTiter-Glo luminescence, 24 h;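 active = growth inhibition of the mutant yeast at or above 50%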;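 also: temperature-sensitive mutant grown at 25 °C; plate controls were DMSO-treated mutant yeast for no effect and medium wells lacking yeast for full effect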
V-ATPase pH – regulators of yeast V-ATPase proton pumping, primary screen, pHLuorin cytosolic pH fluorescence | 0.37% of 350,000 active | S. cerevisiae | response, % at 10 µM | AID 504577, 2011; in the data active = response mostly above about 7.3%, no sharp cut-off; inactive = mostly below about 5.4%; also: actives read high
NLRP3 yeast inh – NALP3 inflammasome inhibitors in reconstituted yeast, primary screen, luminescence, uHTS. Yeast reconstituted NLRP3/ASC/caspase-1, beta-gal luminescence, 24 h. inhibition, % at 10 µM. 0.39% of 330,000 active. AID 2825, 2010;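 active = inhibition of 50% or more; inactive = inhibition below 50%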;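 also: plate controls were induced DMSO wells for no effect and uninduced yeast grown without galactose for full effect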
tim10-1 inh – growth inhibitors of tim10-1 mutant yeast, primary screen, luminescence, uHTS | S. cerevisiae tim10-1 ts strain growth, BacTiter-Glo, 24 h | inhibition, % at 20 µM | 2.2% of 330,000 active;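 active = inhibition of at least 40%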;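 also: mutant grown at 25 °C; 0% = DMSO wells with yeast and 100% = wells holding no yeast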
TIM10 inh – growth inhibitors of isogenic TIM10 control yeast, primary screen, counter-screen for tim10-1 yeast inhibitor project, luminescence, uHTS; S. cerevisiae TIM10 strain growth, BacTiter-Glo luminescence, 24 h; inhibition, % at 10 µM; 1.4% of 330,000 active;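 active = inhibition of 40% or more at the single tested concentration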;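 also: wild-type TIM10 isogenic control strain grown at permissive 25 °C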
NALP1 yeast inh – NALP1 inflammasome inhibitors in reconstituted yeast, colorimetric, S. cerevisiae, triplicate retest | S. cerevisiae NALP1/ASC/caspase-1 growth, X-gal OD620, 72 h | inhibition, % at 10 µM | 0.61% of 280,000 active | AID 2071, 2009; in the data active = inhibition mostly above about 24%, no sharp cut-off; inactive = mostly below about 32%
tim10-1 conf – growth inhibitors of tim10-1 mutant yeast, confirmation, single concentration, luminescence, S. cerevisiae | shares compounds with tim10-1 inh | S. cerevisiae tim10-1 ts strain growth, BacTiter-Glo, 24 h | inhibition, % at 20 µM | 56% of 7,400 active;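 active = inhibition of yeast growth at or above a set limit in either of two repeat tests at 20 µM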;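 also: tim10-1 mutant grown at permissive 25 °C to find synthetic lethal compounds; 0% = DMSO yeast wells and 100% = medium wells without yeast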
tim10 confirm – growth inhibitors of wild-type TIM10 yeast, confirmation, counter-screen for tim10-1 synthetic lethality project, single concentration, luminescence, S. cerevisiae | shares compounds with TIM10 inh | S. cerevisiae tim10 strain growth, BacTiter-Glo luminescence, 24 h | inhibition, % at 10 µM | 63% of 4,600 active;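 active = inhibition of yeast growth at or above a set limit in either of two replicates at 10 µM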;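 also: this counterscreen used the strain with wild-type TIM10; 0% = yeast with DMSO and 100% = medium wells lacking yeast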
tim23-1 confirm – tim23-1 mutant yeast growth inhibitors, confirmation, luminescence, single concentration | shares compounds with tim23-1 inh | S. cerevisiae tim23-1 growth, BacTiter-Glo luminescence, 24 h | inhibition, % at 20 µM | 83% of 4,400 active | AID 463218, 2010;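 active = inhibition above about 39% in either of two replicate wells at 20 µM, limit read from the data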;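 also: temperature-sensitive tim23-1 mutant grown at 25 °C; 0% = DMSO wells with yeast and 100% = medium wells without yeast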
The depositor's hits bear a star; · = no result shown. Most compounds without a hit are left out; they make up all but 4.2% or so of the library.

SMILES	tim23-1 inh	V-ATPase pH	NLRP3 yeast inh	tim10-1 inh	TIM10 inh	NALP1 yeast inh	tim10-1 conf	others
Nc1cc(C(=O)Nc2ccc(Cl)cc2)ccc1N1CC2CC(C1)c1cccc(=O)n1C2 (centres undefined)	-4.6	0.9	6.5	5.6	3.0	7.0	·
CCOc1cc(C(=O)N2CCC3(CC2)OCCO3)cc(OCC)c1OCC	32.8	0.1	5.8	-6.2	-0.1	21.2	·
C#C[C@]1(O)CCC2C3CCC4=C/C(=N/OCC(=O)NC(C)C(=O)NC(CCSC)C(=O)O)CC[C@]4(C)C3CC[C@@]21C (some centres undefined)	3.9	2.2	22.0	12.8	-4.2	17.0	·
Cc1cc(OC(=O)CCCNC(=O)OC(C)(C)C)c2c3c(c(=O)oc2c1)CCC3	4.4	-1.5	-14.8	22.3	29.2	6.0	·
C[C@H]1[C@H](OC(=O)CCC(=O)NCc2ccc(C(=O)O)cc2)O[C@@H]2O[C@@]3(C)CC[C@H]4[C@H](C)CC[C@@H]1C24OO3	21.0	1.1	5.3	43.1*	10.3	18.4	20.1
O=C(Nc1cccc(C(F)(F)F)c1)c1cccn(Cc2ccc3c(c2)OC(F)(F)O3)c1=O	11.4	0.6	4.1	48.8*	43.9*	5.4	27.9	tim10 confirm=34.9*
CCCOC(=O)C1C2CCC(O2)C1C(=O)O (centres undefined)	·	3.2	·	·	·	·	·
O=C1CN=C(c2ccccc2)c2cc(Br)ccc2N1Cc1cc(=O)n2ccccc2n1	18.6	-4.4	-2.0	40.7*	24.8	20.2	4.8
Cc1cccc(-n2c(/C=C/c3ccc([N+](=O)[O-])o3)nc3ccccc3c2=O)c1	26.6	1.8	23.0	57.4*	47.2*	27.4	51.4*	tim10 confirm=-0.7
CCN(CC)C(=O)c1ccc(NC(=O)Nc2ccccc2F)cc1	65.7*	-4.8	5.0	56.2*	42.2*	-5.2	68.2*	tim10 confirm=40.0*;tim23-1 confirm=63.6*
COC1=C(C)C(=O)O[C@]12C(=O)C(C)=C1CCCCN3[C@H]([C@@H]4C[C@H](C)C(=O)O4)CC[C@]132	11.9	-4.1	14.0	5.5	6.2	·	·
N=C(N)c1c(O)n(C2CCCCC2)c(=O)n(C2CCCCC2)c1=O	65.8*	-4.2	0.3	54.0*	15.5	30.0	33.2*	tim23-1 confirm=52.3*
Cc1cc2oc(=O)cc(-c3cc4ccccc4o3)c2cc1OC(=O)N(C)C	23.5	4.6	12.8	29.1	-7.8	21.8	·
C[C@]12CC[C@H](O)CC1=CCC1C2CC[C@@]2(C)C1CC[C@@H]2OCc1ccccc1 (some centres undefined)	0.9	1.9	15.9	-6.3	-13.4	·	·
c1ccc(-c2[nH]c(-c3ccccc3)[n+](CC3CO3)c2-c2ccccc2)cc1 (centres undefined)	55.1*	3.6	-17.3	48.6*	48.1*	9.7	34.3*	tim10 confirm=-11.0;tim23-1 confirm=49.6*
O=C1NC(=O)N(c2ccccc2)C(=O)/C1=C\c1ccc([N+](=O)[O-])s1	68.5*	135.9*	10.9	66.2*	84.6*	·	76.3*	tim10 confirm=26.0;tim23-1 confirm=76.0*
O=C(CCCOc1ccc(Cl)cc1Cl)N1CCC2(CC1)OCCO2	30.2	1.3	18.0	42.4*	24.4	-4.2	33.5*
Cc1cc(OC(=O)CCNC(=O)OC(C)(C)C)c2c3c(c(=O)oc2c1)CCC3	35.1	0.7	-66.2	44.7*	18.4	1.3	38.8*
CC1C(OC(=O)CCC(=O)NC(C)(C)CO)O[C@H]2OC3(C)CC[C@H]4[C@H](C)CCC1C24OO3 (some centres undefined)	11.2	-0.6	-11.4	18.3	19.2	30.1	·
O=C1NC(=O)C2(Cc3cc([N+](=O)[O-])ccc3N3CCN(C(=O)c4ccccc4)CC32)C(=O)N1 (centres undefined)	13.9	1.3	11.3	8.2	2.7	9.3	·
CCN(CC)C(=O)c1ccc(NC(=O)CCCSc2ccccc2)cc1	15.6	-3.2	9.8	5.7	-36.5	6.5	·
Cc1nn(Cc2ccccc2Cl)c(C)c1C(=O)NC1CCCc2ccccc21 (centres undefined)	19.1	4.7	9.6	35.9	20.9	21.4	·
CN1C(=O)NC(=O)/C(=C/c2ccc([N+](=O)[O-])o2)C1=O	10.3	3.0	7.9	9.0	-1.0	15.3	·
c1ccc2c(CNC3CCCCCC3)c[nH]c2c1	23.6	2.9	-9.2	27.7	7.0	1.6	·
CC(C)CCCn1c(O)c(/C=C2/C=CC=N2)c(=O)[nH]c1=O	40.8	-0.6	9.3	13.7	7.1	42.3	·
SMILES	tim23-1 inh	V-ATPase pH	NLRP3 yeast inh	tim10-1 inh	TIM10 inh	NALP1 yeast inh	tim10-1 conf	others
CCN(CC)C(=O)c1ccc(NC(=S)NC(=O)CCc2ccccc2)cc1	32.9	-2.3	4.6	42.1*	22.7	3.4	21.3
C[C@@H]1CC[C@@]2(NC1)O[C@H]1C[C@H]3[C@@H]4CC=C5C[C@@H](O)CC[C@]5(C)[C@H]4CC[C@]3(C)[C@H]1[C@@H]2C	54.1*	-2.3	-1.8	50.8*	48.7*	35.6*	27.1	tim10 confirm=50.7*;tim23-1 confirm=68.2*
CN(C)C(=O)Oc1ccc2oc(=O)cc(-c3cc4ccccc4o3)c2c1	29.1	4.0	20.1	40.0	19.4	21.6	8.3
CC(C)Oc1cc(-n2c(=S)[nH]c3ccccc3c2=O)c(Cl)cc1Cl	53.2*	0.9	11.7	44.7*	44.5*	-1.5	23.6	tim10 confirm=42.0*;tim23-1 confirm=51.6*
O=c1c(C=NCc2cccs2)c(O)n(C2CCCCC2)c(=O)n1C1CCCCC1	11.0	0.1	17.1	16.4	19.3	-3.7	·
Cc1[nH]n(-c2ccccc2)c(=O)c1C(c1ccc([N+](=O)[O-])cc1)c1c(C)[nH]n(-c2ccccc2)c1=O	45.3	1.4	-2.8	55.6*	46.2*	26.4	43.8*	tim10 confirm=33.0*
O=c1c2ccccc2nc(/C=C/c2ccc([N+](=O)[O-])o2)n1-c1ccc(O)cc1	-4.1	-2.0	18.2	-4.5	0.4	3.7	·
Cn1c(=O)cc(OCCCC(=O)N2CCC3(CC2)OCCO3)c2ccccc21	5.7	1.3	10.1	4.0	8.2	-27.5	·
Cn1c(O)c(C=NCCCNC2CCCCC2)c(=O)n(C)c1=O	-6.6	0.5	16.1	-5.7	8.7	-86.8	·
